# Compound activity as filed in PubChem.
# The list is not random: actives were taken first. Their share in the collection is about 6.8%.
# Pf Dd2 inh: P. falciparum Dd2 growth inhibition; SYBR Green, 72 h; stronger effect = lower value; activity change, % at 10 µM; 94,000 compounds, 2.3% hits; AID 1159554; in the data active = activity change below about -80%; inconclusive = no clear call, values can overlap the other calls
# T cruzi growth-1: T. cruzi proliferation inhibition. inhibition, % at 8.34 µM. AID 624255. T. cruzi beta-gal in NIH3T3, GalScreen luminescence, 90 h. 77,000 compounds, 5.9% hits;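 active = mean inhibition above about 93%, with at least 55% of replicates each passing it, limit read from the data, passing the limit was not always enough; inconclusive = only one of those two conditions holds; inactive = neither condition holds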
# C diff growth: C. difficile growth inhibition; Clostridium difficile clinical isolate growth, OD600, 24 h; stronger effect = lower value; growth activity, negative = inhibition, % at 16 µg/mL (by protocol); 86,000 compounds, 0.25% hits; AID 1259249;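 active = mean growth activity at or below -80% and every replicate also at or below -80%; inconclusive = mean at or below -80% but some replicate above -80%; inactive = mean growth activity above -80%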
# T cruzi growth-2: blocks T. cruzi growth in NIH3T3 host cells; shares compounds with T cruzi growth-1; T. cruzi beta-gal in NIH3T3, GalScreen luminescence, 90 h; 5,600 compounds, 72% hits; AID 651739; inhibition, % at 8.35 µM;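 active = mean replicate inhibition above about 95% and at least 55% of replicates individually reaching it, limit read from the data; inconclusive = only one of the two criteria is met; inactive = neither criterion is met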
# T cruzi growth-3: blocks T. cruzi growth in NIH3T3 host cells; shares compounds with T cruzi growth-1; T. cruzi beta-gal in NIH3T3, GalScreen luminescence, 90 h; inhibition, % at 2.09 µM; 5,600 compounds, 21% hits;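 active = mean inhibition above about 95%, with at least 55% of replicates also reaching it, limit read from the data; inconclusive = meets just one of the two conditions; inactive = meets neither condition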
# 3T3 cytotox: cytotoxicity in mouse NIH/3T3 fibroblasts | AID 651742 | cytotoxicity (signal decrease), % at 8.35 µM | shares compounds with T cruzi growth-1 | NIH/3T3 viability, CellTiter-Glo ATP luminescence, 90 h | 5,600 compounds, 14% hits;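 active = mean signal decrease across replicates above about 35% based on untreated-well scatter, with enough replicates individually passing, limit read from the data; inconclusive = no rule stated though some were filed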
# 3T3 cytotox 2: cytotoxicity in mouse NIH/3T3 fibroblasts; shares compounds with T cruzi growth-1; NIH/3T3 viability, CellTiter-Glo ATP luminescence, 90 h; inhibition, % at 24.9 µM; 5,600 compounds, 56% hits; AID 651744;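 active = mean loss of cell viability signal at or above a set limit, and enough replicates individually reaching it; inconclusive = meets only the mean limit or only the replicate share; inactive = meets neither condition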
# Numbers stand for hits; – = inactive; ? = inconclusive; · = no result shown.
SMILES,Pf Dd2 inh,T cruzi growth-1,C diff growth,T cruzi growth-2,T cruzi growth-3,3T3 cytotox,3T3 cytotox 2
CO[C@@H]1CN(C)C(=O)c2cc(NC(=O)c3cc(C)on3)ccc2OC[C@@H](C)N(CC2CC2)C[C@@H]1C,–,–,·,·,·,·,·
C[C@H](CO)N1C[C@H](C)[C@H](CN(C)S(=O)(=O)c2ccccc2F)Oc2cc(C#Cc3cccc(F)c3)ccc2S1(=O)=O,–,109,–,103,–,–,–
C[C@@H]1CN([C@@H](C)CO)C(=O)c2cc(C#CCN(C)C)cnc2O[C@@H]1CN(C)Cc1cccc(F)c1,–,–,–,·,·,·,·
COc1ccc2c3c([nH]c2c1)[C@@H](CO)N(C(=O)c1cccnc1)CC31CCN(C(=O)NC(C)C)CC1,–,·,–,·,·,·,·
CC(C)C#Cc1ccc([C@@H]2[C@H](C#N)N(C(=O)c3cccc(F)c3)[C@H]2CO)cc1,–,?,–,–,106,–,78
O=C(NC1CCCC1)N1CCCCN2[C@H](C1)[C@H](c1ccc(-c3ccccc3)cc1)[C@@H]2CO,–,–,–,·,·,·,·
CC(C)C#Cc1ccc([C@H]2[C@@H](CO)N(C(=O)c3cccc(F)c3)[C@H]2C#N)cc1,–,–,–,·,·,·,·
CC(=O)N[C@@H]1CC[C@H](CCNC(=O)C2CC2)O[C@@H]1CO,–,–,·,·,·,·,·
C[C@H](CO)N1C[C@H](C)[C@H](CN(C)C(=O)Nc2ccc(F)cc2)OCCCC[C@H](C)Oc2ccc(NS(=O)(=O)c3cccs3)cc2C1=O,–,–,–,·,·,·,·
O=C(c1ccc(F)cc1)N1CC[C@@H]2[C@H]1c1cc(C3=CCCCC3)ccc1N[C@@H]2CO,–,–,–,·,·,·,·
CCCC#Cc1ccc2c(c1)O[C@@H](CN(C)Cc1cccnc1)[C@@H](C)CN([C@H](C)CO)S2(=O)=O,–,109,–,101,96,?,29
C[C@@H]1CN([C@@H](C)CO)C(=O)c2cc(C#C[C@@H](C)O)cnc2O[C@@H]1CN(C)C(=O)Nc1ccc(C(F)(F)F)cc1,–,·,–,·,·,·,·
CNC[C@H]1Oc2cc(C#Cc3ccccn3)ccc2S(=O)(=O)N([C@H](C)CO)C[C@H]1C,–,99,–,109,–,–,–
N#C[C@@H]1[C@@H](c2ccc(C#Cc3cccnc3)cc2)[C@@H](CO)N1C(=O)C1CCCCC1,–,103,–,–,–,–,–
O=C(C[C@@H]1CC[C@@H]2[C@H](COC[C@H](O)CN2CCC(F)(F)F)O1)NCC1CCCCC1,–,117,–,–,–,–,–
C[C@@H]1CN([C@@H](C)CO)C(=O)CCCn2cc(nn2)CO[C@@H]1CN(C)C(=O)Nc1ccccc1,–,?,–,–,–,–,–
Cc1noc(C)c1NC(=O)N[C@H]1C=C[C@@H](CC(=O)NCCCN(C)C)O[C@@H]1CO,–,–,–,·,·,·,·
CC(C)CC#Cc1cnc2c(c1)C(=O)N([C@H](C)CO)C[C@H](C)[C@@H](CN(C)Cc1cccc(F)c1)O2,–,111.6,–,106.4,–,–,106.9
O=C(N[C@@H]1CC[C@H](CCn2cc(C3(O)CCCC3)nn2)O[C@H]1CO)C1CCCCC1,–,–,–,·,·,·,·
OC[C@H]1[C@@H](c2ccc(-c3ccc(F)cc3)cc2)[C@@H]2CN(CCC(F)(F)F)CCCCN12,–,–,–,·,·,·,·
Cc1cc(C(=O)Nc2cccc3c2O[C@@H](CN(C)Cc2ccc(C(F)(F)F)cc2)[C@@H](C)CN([C@@H](C)CO)C3=O)n(C)n1,–,96,–,–,–,–,?
N#C[C@H]1[C@@H](c2ccc(C#Cc3cccc(F)c3)cc2)[C@@H](CO)N1C(=O)C1CCC1,–,·,–,·,·,·,·
CCCC#Cc1ccc2c(c1)O[C@H](CN(C)Cc1cncnc1)[C@@H](C)CN([C@H](C)CO)S2(=O)=O,–,–,–,·,·,·,·
Cc1cccc(-c2ccc([C@@H]3[C@@H](CO)N4CCCCN(CCC(F)(F)F)C[C@@H]34)cc2)c1,–,–,–,·,·,·,·
Cc1ccccc1-c1ccc([C@@H]2[C@H](CO)N3CCCCN(C(=O)NC4CCCC4)C[C@@H]23)cc1,–,118,–,106,–,–,105
SMILES,Pf Dd2 inh,T cruzi growth-1,C diff growth,T cruzi growth-2,T cruzi growth-3,3T3 cytotox,3T3 cytotox 2
COc1ccc2c3c([nH]c2c1)[C@@H](CO)N(C(=O)c1ccccn1)CC31CN(C(=O)C2CCCCC2)C1,–,·,·,·,·,·,·
C[C@@H]1CN([C@H](C)CO)C(=O)c2cc(NC(=O)c3ccccc3)ccc2O[C@@H](C)CCCCO[C@H]1CN(C)Cc1ccccc1,–,103,–,113,–,–,89
C[C@@H]1CCCCO[C@@H](CN(C)S(=O)(=O)c2ccc(Cl)cc2)[C@H](C)CN([C@H](C)CO)C(=O)c2cc(NS(=O)(=O)c3cccs3)ccc2O1,·,?,–,105,–,–,–
COc1ccc(-c2ccc3c(c2)[C@H]2[C@H](CCN2C(=O)Cc2ccncc2)[C@H](CO)N3)cc1,–,–,–,·,·,·,·
C[C@H]1CN([C@@H](C)CO)C(=O)Cc2cc(NS(=O)(=O)c3ccccc3)ccc2O[C@H]1CN(C)C(=O)NC1CCCCC1,–,–,–,·,·,·,·
CN1C(=O)c2cc(NC(=O)c3ccc(C(F)(F)F)cc3)ccc2OC[C@@H]2O[C@H](CC(=O)NC3Cc4ccccc4C3)CC[C@H]21,–,105,–,113,–,–,?
O=C(C1CC1)N1CCCCN2[C@H](CO)[C@@H](c3ccc(C#CC4CC4)cc3)[C@H]2C1,–,–,–,·,·,·,·
CN1C(=O)c2cc(NC(=O)Cc3cccs3)ccc2OC[C@H]2O[C@@H](CC(=O)O)CC[C@H]21,–,–,–,·,·,·,·
COc1cccc(C#Cc2ccc3c(c2)O[C@@H](CN(C)S(=O)(=O)c2ccccc2F)[C@H](C)CN([C@H](C)CO)S3(=O)=O)c1,–,121,–,107,–,–,45
C[C@@H]1CN([C@H](C)CO)C(=O)c2cc(NC(=O)CCCN(C)C)ccc2O[C@@H](C)CCCCO[C@@H]1CN(C)Cc1ccccc1,–,–,·,·,·,·,·
CCC(=O)Nc1ccc2c(c1)C(=O)N(C)C[C@@H](OC)[C@@H](C)CN(C(=O)c1ccc(F)cc1)[C@@H](C)CO2,–,–,·,·,·,·,·
O=C(CN1CCOCC1)N1CCCCN2[C@H](C1)[C@H](c1ccc(C#Cc3ccccc3)cc1)[C@@H]2CO,–,–,–,·,·,·,·
CO[C@H]1CN(C)C(=O)c2ccc(NC(=O)Nc3cc(Cl)cc(Cl)c3)cc2OC[C@@H](C)NC[C@H]1C,–,–,–,·,·,·,·
CCCC#Cc1ccc([C@H]2[C@H]3CN(Cc4cccnc4)CCCCN3[C@H]2CO)cc1,–,–,–,·,·,·,·
